Here are results for 22 compounds from the supplement of paper PMC7156485.

Details in all cases: concentration: 10 µM; 24 h
The test system of assay [1] is HCC1569. The assay is described as follows: cell number relative to DMSO (% of DMSO); higher = more cells (less growth inhibition / toxicity). An outline of the steps:
(§1)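 For HCC1569 and TDF cells, compounds at 10 µM were applied for 24 h at 37 °C in triplicate in 384-well plates. Cells were fixed in 3.7% formaldehyde, stained for H1.0 and with DAPI, and imaged at ×10 over six fields per well. The endpoint, H1.0 nuclear intensity or cell number, is shown as percent of the plate control using the median of replicates. Positional effects were smoothed for HCC1569 only.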

The test system of assay [2] is TDF. Described as above. An outline of the steps:
as §1

Assay [3] concerns TDF. The assay can be described thus: H1.0 immunofluorescence intensity relative to DMSO (% of DMSO); higher = stronger H1.0 induction, active = 120 or more. The procedure, abridged:
as §1

Assay [4] concerns HCC1569. The assay can be described thus: H1.0 immunofluorescence intensity relative to DMSO (% of DMSO); higher = stronger H1.0 induction, active = 140 or more. The procedure, abridged: as §1
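For H1.0 immunofluorescence intensity relative to DMSO in this document: TDF is a line of transformed human dermal fibroblasts of mesenchymal origin.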
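For cell number relative to DMSO in this document: TDF denotes transformed human dermal fibroblasts of mesenchymal origin.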

On to `C[N+](C)(C)CC(O)CC(=O)[O-].Cl` (racemic), for which the cell number in the assay on HCC1569 [1] is 102; in the assay on TDF [2], 120. Moreover, the H1.0 immunofluorescence intensity with TDF [3] is 97.1 (inactive); in the assay with HCC1569 [4], 90.1 (inactive).

Consider `CCC(NC(C)C)C(O)c1ccc(O)c(O)c1.CS(=O)(=O)O` (stereo not drawn) [Isotharine mesylate], for which the cell number was determined as 103 in the assay with HCC1569 [1] and 112 in the assay with TDF [2]. For the same compound, the H1.0 immunofluorescence intensity in the assay on TDF [3] is 92.8 (inactive); in the assay with HCC1569 [4], 91.5 (inactive).

For `CC(C)(O)c1ccccc1CCC(SCC1(CC(=O)O)CC1)c1cccc(C=Cc2ccc3ccc(Cl)cc3n2)c1` (stereo not drawn) [Montelukast], the cell number with HCC1569 [1] and in the assay with TDF [2] was 101 each time. The H1.0 immunofluorescence intensity with TDF [3] was 94.7 (inactive); in the assay with HCC1569 [4], 94.9 (inactive).

On to `CC(C)c1cc(C(C)C)c(CC(=O)NS(=O)(=O)Oc2c(C(C)C)cccc2C(C)C)c(C(C)C)c1`, for which the results for the cell number with HCC1569 [1] and with TDF [2] were 94.4 and 103, respectively. Besides, the H1.0 immunofluorescence intensity in the assay with TDF [3] is 89.8 (inactive); in the assay on HCC1569 [4], 110 (inactive).

With `OCC1OC(n2cnc3c(NC4CC5CCC4C5)ncnc32)C(O)C1O` (stereo not drawn), the cell number stood at 99.1 in the assay on HCC1569 [1] and 92.5 with TDF [2]. Also, the H1.0 immunofluorescence intensity with TDF [3] is 96.9 (inactive); in the assay on HCC1569 [4], 91.9 (inactive).

In the case of `O=C1c2c(O)cc(O)cc2O[C@H](c2cc(O)c(O)c(O)c2)[C@H]1O`, the figures for the cell number in the assay on HCC1569 [1] and with TDF [2] were 95.8 and 99.5, respectively. In addition, the H1.0 immunofluorescence intensity is 98.9 (inactive) in the assay on TDF [3] and 93.3 (inactive) with HCC1569 [4].

`CCCC(=O)NCCc1c2n(c3ccc(OC)cc13)Cc1ccccc1-2`: the values for the cell number in the assay on HCC1569 [1] and in the assay with TDF [2] were 92.4 and 99.3, respectively. Moreover, the H1.0 immunofluorescence intensity in the assay on TDF [3] was 97.1 (inactive); with HCC1569 [4], 108 (inactive).

Turning to `Cc1c2oc3c(C)ccc(C(=O)NC4C(=O)NC(C(C)C)C(=O)N5CCCC5C(=O)N(C)CC(=O)N(C)C(C(C)C)C(=O)OC4C)c3nc-2c(C(=O)NC2C(=O)NC(C(C)C)C(=O)N3CCCC3C(=O)N(C)CC(=O)N(C)C(C(C)C)C(=O)OC2C)c(N)c1=O` (stereo not drawn) [Actinomycin D], the results for the cell number in the assay on HCC1569 [1] and in the assay with TDF [2] were 46.2 and 16.9, respectively. The results for the H1.0 immunofluorescence intensity with TDF [3] and in the assay on HCC1569 [4] were 179 (active) and 175 (active), respectively.

Turning to `CC(C)CCNC(C)C1CCC2C3CC=C4CC(O)CCC4(C)C3CCC12C` (stereo not drawn) [22-Azacholesterol], the cell number in the assay with HCC1569 [1] was found to be 104; in the assay with TDF [2] it was 98.5. Also, the results for the H1.0 immunofluorescence intensity with TDF [3] and in the assay on HCC1569 [4] were 104 (inactive) and 110 (inactive), respectively.

For `O=C(Nc1cc(Cl)cc2c1[nH]c1cnccc12)c1cccnc1` [IKK Inhibitor X], the cell number came to 98.7 in the assay on HCC1569 [1] and 91.8 with TDF [2]. Also, the H1.0 immunofluorescence intensity in the assay with TDF [3] is 101 (inactive); with HCC1569 [4], 106 (inactive).

Regarding `CCn1cc(C(=O)O)c(=O)c2cc(F)c(N3CCN(C)CC3)cc21.CS(=O)(=O)O.O.O` [Pefloxacine mesylate dihydrate], the values for the cell number in the assay with HCC1569 [1] and with TDF [2] were 103 and 111, respectively. Moreover, the H1.0 immunofluorescence intensity in the assay on TDF [3] is 96.4 (inactive); in the assay on HCC1569 [4] it was 109 (inactive).

For `CCN(CC)CCCC(C)Nc1ccnc2cc(Cl)ccc12.O=P(O)(O)O.O=P(O)(O)O` (stereo not drawn) [Chloroquine diphosphate], the values for the cell number in the assay with HCC1569 [1] and in the assay on TDF [2] were 98.3 and 106, respectively. For the same compound, the H1.0 immunofluorescence intensity with TDF [3] is 94.7 (inactive); with HCC1569 [4], 94.1 (inactive).

In the case of `COC(=O)Nc1nc2ccc(Sc3ccccc3)cc2[nH]1` [Fenbendazole], the cell number came to 64 in the assay with HCC1569 [1] and 95.7 in the assay with TDF [2]. Also, the H1.0 immunofluorescence intensity in the assay with TDF [3] was 99.2 (inactive); in the assay on HCC1569 [4], 177 (active).

As for `CCCCCCCCCCCC=CCCCCCCC(=O)O` [8(Z)-Eicosenoic acid], the cell number in the assay on HCC1569 [1] stood at 103; in the assay on TDF [2], 105. Besides, the results for the H1.0 immunofluorescence intensity in the assay on TDF [3] and with HCC1569 [4] were 100 (inactive) and 103 (inactive), respectively.

In the case of `O=C1c2ccccc2-c2n[nH]c3cccc1c23` [JNK Inhibitor II], the cell number in the assay on HCC1569 [1] is 91.4; with TDF [2] it was 112. Moreover, the H1.0 immunofluorescence intensity was 90.5 (inactive) in the assay with TDF [3] and 144 (active) with HCC1569 [4].

Regarding `O=C(NCCCNc1nc(Nc2cccc(NC(=O)N3CCCC3)c2)ncc1I)c1cccs1`, the cell number in the assay on HCC1569 [1] worked out at 62; in the assay with TDF [2] it was 42.3. Also, the H1.0 immunofluorescence intensity in the assay on TDF [3] is 114 (inactive); in the assay on HCC1569 [4], 134 (inactive).

For `CCCNCC(O)COc1ccccc1C(=O)CCc1ccccc1` (stereo not drawn) [Propafenone], the cell number with HCC1569 [1] was 103; in the assay on TDF [2] it was 101. Moreover, the H1.0 immunofluorescence intensity was 92.6 (inactive) in the assay with TDF [3] and 103 (inactive) with HCC1569 [4].

Consider `COc1ccc(/C=C2\COc3ccc(C)cc3C2=O)cc1O`, for which the cell number is 58.1 with HCC1569 [1] and 28 with TDF [2]. Also, the H1.0 immunofluorescence intensity in the assay on TDF [3] is 126 (active); in the assay with HCC1569 [4], 134 (inactive).

In the case of `O=C1Nc2ccc(Cl)cc2C1=Cc1cc(Cl)c(O)c(Cl)c1` [PKR Inhibitor, Negative Control], the cell number in the assay on HCC1569 [1] came out at 101; in the assay with TDF [2], 98.8. Besides, the H1.0 immunofluorescence intensity is 95.1 (inactive) in the assay with TDF [3] and 128 (inactive) with HCC1569 [4].

Consider `NC(N)=NCc1cccc(I)c1.NC(N)=NCc1cccc(I)c1.O=S(=O)(O)O` [m-Iodobenzylguanidine hemisulfate], for which the cell number in the assay with HCC1569 [1] stood at 109; in the assay on TDF [2] it was 98.8. The H1.0 immunofluorescence intensity in the assay with TDF [3] is 98.1 (inactive); in the assay on HCC1569 [4] it was 98.4 (inactive).

Turning to `CC(N)C12CC3CC(CC(C3)C1)C2` (stereo not drawn) [Rimantadine], the figures for the cell number in the assay on HCC1569 [1] and in the assay on TDF [2] were 99.7 and 107, respectively. Besides, the H1.0 immunofluorescence intensity was 93.4 (inactive) with TDF [3] and 112 (inactive) in the assay on HCC1569 [4].

Turning to `O=C(c1ccccc1)c1ccc(N2CCOCC2)cc1O` [DNA-PK Inhibitor V], the cell number in the assay on HCC1569 [1] turned out to be 94.7; with TDF [2], 95.7. The H1.0 immunofluorescence intensity is 91.7 (inactive) in the assay with TDF [3] and 109 (inactive) with HCC1569 [4].
